Test results published in PubChem BioAssay (NCI).
About 83,000 compounds went through this panel and 20% of them were active in at least one assay; those are over-represented in the sample as a whole.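 Single-concentration screen, 48 h exposure, 96-well plates. Endpoint: percent growth. Below 10 = active.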 Values without a mark were called inactive. The source made the active and inactive calls.

Tests used:
Assay in all cases: NCI-60 one-dose screen, 48 h (100 = growth as untreated, 0 = no growth, -100 = all killed)
Conditions in all cases: 10 µM unless noted
DU-145 prostate = system: DU-145 prostate
K-562 leukemia = system: K-562 leukemia
MALME-3M melanoma = system: MALME-3M melanoma
MDA-MB-231 breast = system: MDA-MB-231 breast
RXF 393 renal = system: RXF 393 renal
SF-268 CNS = system: SF-268 CNS
SF-295 CNS = system: SF-295 CNS
SF-539 CNS = system: SF-539 CNS
UACC-257 melanoma = system: UACC-257 melanoma
M14 melanoma = system: M14 melanoma
HCT-15 colon = system: HCT-15 colon
HT29 colon = system: HT29 colon
SNB-75 CNS = system: SNB-75 CNS
SNB-19 CNS = system: SNB-19 CNS
U251 CNS = system: U251 CNS
PC-3 prostate = system: PC-3 prostate
SK-MEL-5 melanoma = system: SK-MEL-5 melanoma
UACC-62 melanoma = system: UACC-62 melanoma
LOX IMVI melanoma = system: LOX IMVI melanoma
SK-MEL-28 melanoma = system: SK-MEL-28 melanoma

| SMILES | growth (DU-145 prostate) | growth (K-562 leukemia) | growth (MALME-3M melanoma) | growth (MDA-MB-231 breast) | growth (RXF 393 renal) | growth (SF-268 CNS) | growth (SF-295 CNS) | growth (SF-539 CNS) | growth (UACC-257 melanoma) | growth (M14 melanoma) | growth (HCT-15 colon) | growth (HT29 colon) | growth (SNB-75 CNS) | growth (SNB-19 CNS) | growth (U251 CNS) | growth (PC-3 prostate) | growth (SK-MEL-5 melanoma) | growth (UACC-62 melanoma) | growth (LOX IMVI melanoma) | growth (SK-MEL-28 melanoma) |
| --- | --- | --- | --- | --- | --- | --- | --- | --- | --- | --- | --- | --- | --- | --- | --- | --- | --- | --- | --- | --- |
| O=S(=O)(O)CCI | 112% | 112% | 113% | 104% | 98.8% | 104% | 105% | 102% | 113% | 99% | 108% | 116% | 98% | 102% | 110% | 95.7% | 91.2% | 101% | 97.8% | 113% |
| c1ccc2[nH]c(-c3ccc(OCCCCCOc4ccc(-c5nc6ccccc6[nH]5)cc4)cc3)nc2c1 | 21.4% | -13.8% (active) | -30.8% (active) | 40.5% | -74.2% (active) | -37.7% (active) | 53% | -12.8% (active) | 71.4% | -38.6% (active) | 16.7% | -30.6% (active) | -4.77% (active) | 46% | -2.78% (active) | -70% (active) | 37.7% | 12.8% | -77% (active) | -71.6% (active) |
| COC(=O)C1CC(=O)N(C(=O)Nc2ccc(Cl)cc2Cl)C1 (stereo not given) | 114% | 92.8% | 108% | 95.3% | 120% | 101% | 96.7% | 99.6% | 96.6% | 94.1% | 99% | 101% | 98.7% | 102% | 97.3% | 95.2% | 108% | 97.2% | 96.8% | 112% |
| Cc1ncc(C(=O)Nc2ccc(CN3CCN(C)CC3)c(C(F)(F)F)c2)cc1C#Cc1c(N)ncc2ccc(F)cc12 | -88.6% (active) | -57.1% (active) | -79.6% (active) | -88.9% (active) | -88.1% (active) | 20% | 42% | -93.6% (active) | -18.6% (active) | -74.9% (active) | -93.2% (active) | -87.4% (active) | -3.33% (active) | -99.6% (active) | -88.3% (active) | -83.6% (active) | -70.2% (active) | -28.7% (active) | -74.2% (active) | -85.8% (active) |
| CC(C)CSc1nc(-c2ccc(F)cc2)c(C#N)c(N2CCCCC2)n1 | 94.1% | 95.8% | 86.1% | 101% | 87.7% | 90.9% | 92.6% | 103% | 100% | 89.8% | 92.2% | 87.6% | 100% | 104% | 93% | 82% | 94.3% | 82.1% | 92.9% | 94.3% |
| CCCNC(=O)Oc1ccc(/C(=C(/CC)Cc2ccccc2)c2ccc(OCCN(CC)CC)cc2)cc1 | 86.1% | -31.9% (active) | 79.6% | 60.8% | 66.8% | 71.4% | 97.8% | 89.7% | 82.6% | -35.3% (active) | 7.99% (active) | -14.8% (active) | 63.6% | 87.7% | 45.1% | 60.8% | 39.8% | 91.7% | 63.9% | 92.9% |
| CC(=O)OCC(=O)[C@@]1(O)[C@H](C)C[C@H]2[C@@H]3C=C(C)C4=Cc5c(cnn5-c5ccc(F)cc5)C[C@]4(C)[C@H]3[C@@H](O)C[C@@]21C | 13.9% | 12.6% | 61.8% | 53.1% | -12.3% (active) | 34.2% | -32.2% (active) | -39.6% (active) | 49.8% | 32.6% | -11.1% (active) | -43.4% (active) | 6.75% (active) | 25.9% | 9.65% (active) | 12% | -47.3% (active) | -9.5% (active) | 1.77% (active) | 34.5% |
| COc1ccccc1C(=O)Nc1cccc(-c2cc(=O)c3c(OC)c(OC)c(OC)cc3o2)c1 | 44.9% | 36.4% | 65.5% | 51.3% | 59% | 54.5% | 59.2% | 63.8% | 61.5% | 41.5% | 41.5% | 24.6% | 83.2% | 36.2% | 39% | 30% | 25% | 43.1% | 35.4% | 56% |
| Clc1ccc(N/N=C(/c2ccccc2)c2ccccn2)nc1 | 42% | 15.5% | 50.5% | 30.7% | 74.6% | 37.8% | 41.2% | 41.3% | 13.4% | 28.9% | 16.2% | 36.1% | 43.4% | 60.1% | 42.1% | 35.5% | 25.3% | 32.5% | 21.5% | 51.9% |
| O=C(OCC1CC2(Cl)C(Cl)=C(Cl)C1(Cl)C2(Cl)Cl)C1C(C(=O)OCC2CC3(Cl)C(Cl)=C(Cl)C2(Cl)C3(Cl)Cl)C2(Cl)C(Cl)=C(Cl)C1(Cl)C2(Cl)Cl (stereo not given) | 97.4% | 94.7% | 98.6% | 109% | 104% | 100% | 94.8% | 97.9% | 113% | 98.5% | 99.9% | 99.6% | 97.8% | 106% | 99.2% | 105% | 104% | 107% | 122% | 112% |
| O=C(Nc1ccc(Cl)c(Cl)c1)O/N=C\c1c(Cl)ccc([N+](=O)[O-])c1Cl | -82.5% (active) | -7.08% (active) | -44.9% (active) | -59.7% (active) | -45.1% (active) | -4.9% (active) | 83.9% | 4.51% (active) | -49.2% (active) | 32% | -3.17% (active) | -73% (active) | 16.9% | 49.5% | 3.06% (active) | -8.42% (active) | 48.3% | -63.5% (active) | -82.1% (active) | -12.3% (active) |
| Cc1nc2c(nnn2-c2ccccc2)c2nc(-c3ccccc3)oc(=O)c12 | 117% | 106% | 115% | 109% | 109% | 108% | 101% | 97.7% | 123% | 102% | 101% | 113% | 99.1% | 104% | 110% | 105% | 104% | 97.2% | 98.3% | 104% |
| Cc1ccc(C(=O)Nc2ccc(CN3CCN(C)CC3)c(C(F)(F)F)c2)cc1C#Cc1cncc2ncccc12 | -88.1% (active) | -67.4% (active) | -88.9% (active) | -97% (active) | -95.7% (active) | -70.6% (active) | 27.3% | -98.2% (active) | -64% (active) | -89.5% (active) | -92.9% (active) | -89.3% (active) | -83.9% (active) | -99.3% (active) | -93.8% (active) | -69.3% (active) | -99.3% (active) | -84.8% (active) | -79% (active) | -90.4% (active) |
| CC1CCCCC[N+]12CCCC2 (stereo not given) | 105% | 107% | 100% | 99% | 92% | 109% | 92.2% | 104% | 104% | 102% | 95.6% | 107% | 95% | 106% | 85.3% | 93.4% | 99.5% | 103% | 95.8% | 109% |
| Cc1nc2ccccc2c(=O)n1-c1cccc(OCc2cn(-c3cccc(O)c3)nn2)c1 | 100% | 88.2% | 104% | 78.3% | 105% | 88.4% | 93.8% | 100% | 94.9% | 94.4% | 107% | 96.8% | 88.4% | 91.2% | 98.2% | 87.6% | 87% | 81.1% | 94.6% | 103% |
| O=C(N/N=C/c1ccccc1Cl)c1cccc2ccccc12 | 115% | 93.7% | 97.9% | 105% | 110% | 104% | 99.7% | 108% | 111% | 106% | 102% | 105% | 83.1% | 98.3% | 98.4% | 99.6% | 104% | 99.8% | 103% | 95.4% |
